Rows were chosen to be rich in hits. Some 18% of all compounds tested hit in one or more screens of this group.
RORg inh: inhibitors of mouse ROR gamma transcriptional activity; Potency, µM (highest dose often 53.6 µM), for inactives: at the highest dose activity change, negative = inhibition, most hits filed as inhibitors; Drosophila S2 Gal4-RORgamma UAS-luciferase reporter, 20 h; actives 5.4% (n = 310,000); AID 2551; note: potency is the fitted concentration of half-maximal effect; nearly all actives have a fitted effect of over 60% in size
Target sequence (P51450 whole entry, looked up, the tested form may be a part): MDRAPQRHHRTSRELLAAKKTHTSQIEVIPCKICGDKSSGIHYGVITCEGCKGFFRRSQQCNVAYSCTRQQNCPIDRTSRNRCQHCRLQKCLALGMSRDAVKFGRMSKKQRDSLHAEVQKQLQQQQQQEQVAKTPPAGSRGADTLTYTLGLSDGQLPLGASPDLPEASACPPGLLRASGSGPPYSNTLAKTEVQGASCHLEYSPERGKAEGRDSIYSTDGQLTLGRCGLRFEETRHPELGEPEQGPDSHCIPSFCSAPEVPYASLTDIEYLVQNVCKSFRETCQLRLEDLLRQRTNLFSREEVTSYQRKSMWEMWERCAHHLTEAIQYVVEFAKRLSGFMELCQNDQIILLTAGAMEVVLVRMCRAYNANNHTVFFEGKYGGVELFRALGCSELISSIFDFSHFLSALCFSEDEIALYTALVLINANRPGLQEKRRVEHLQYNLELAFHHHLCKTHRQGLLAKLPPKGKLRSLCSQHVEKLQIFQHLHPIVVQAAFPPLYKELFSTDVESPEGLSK
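Compounds are pin-transferred onto Drosophila Schneider cells expressing a copper-inducible Gal4–ROR gamma transactivation domain fusion. After 1 hr, copper sulfate is added to 700 uM final; luciferase is read 20 hr later.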
IL-1B inflam inh: blocks inflammasome-driven IL-1 beta release. THP-1 LPS/ATP IL-1B secretion, AlphaLISA, 16 h; active compounds read low. activity change, % at 57.5 µM. actives 4.7% (n = 360,000). AID 743279; in the data active = activity change below about -50%; inconclusive = mostly about -30% to -49%
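THP-1 cells pretreated 1 hr with compounds (up to 57.5 uM final), then stimulated with LPS (250 ng/mL final) plus ATP (1.25 mM final); secreted IL-1B measured by AlphaLISA after 16 hr, decreased signal indicating inhibition.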
TDP1 cell CPT: growth inhibition of DT40 Tdp1-/-;hTDP1 cells with camptothecin (screen for TDP1 inhibitors); AID 686979; chicken DT40 Tdp1-/-;hTDP1 cells + 20 nM CPT, ATP luminescence, 48 h; Potency, µM (highest dose often 46.2 µM), without a hit: at the top dose activity change, negative = growth inhibition, actives largely listed as inhibitors; actives 12% (n = 420,000); note: potency is the fitted concentration of half-maximal effect; nearly all actives have a fitted effect of over 55% in size
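Cell growth measured by CellTiter-Glo luminescence after a minimum 48 h, 37 C compound exposure with 20 nM CPT in Tdp1-knockout DT40 cells stably expressing hTDP1, seeded 400/well; qHTS titration format.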
LDHA inh: LDHA (human) enzyme inhibition | P00338 | actives 0.15% (n = 480,000) | activity change, % (values are at about 110 or 230 µM) | purified LDHA, NADH/diaphorase-resazurin fluorescence; active compounds read low | AID 1347041; in the data active = activity change below about -30%; inconclusive = mostly about -25% to -30%;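 note: plate controls were DMSO wells for no effect and wells without enzyme for full effect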
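Human LDH5 (2 nM) was incubated with 0.06 mM NADH and 0.2 mM pyruvate for 5 min at room temperature in Tris pH 7.4. Remaining NADH was coupled through diaphorase/resazurin, and resorufin fluorescence was read at 0 and 20 min.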
TDP1 cell noCPT: qHTS for Inhibitors of human tyrosyl-DNA phosphodiesterase 1 (TDP1): qHTS in cells in absence of CPT; DT40 Tdp1-/- hTDP1 cells, no CPT, ATP luminescence, 48 h; actives 15% (n = 420,000); Potency, µM (titrated, usually from 46.2 µM), without a hit: at the top dose activity change, negative = growth inhibition, most hits filed as inhibitors; note: potency is the fitted concentration of half-maximal effect; nearly all actives have a fitted effect of over 55% in size
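Readout: luminescence from CellTiter-Glo after 30 min in the dark at RT. Cells: DT40 Tdp1-/- with stable hTDP1, 400/well. Exposure: compounds alone, ≥48 hr, 37 °C.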
Gal4-VP16 FLuc: counter-screen for ROR gamma inhibitors: Gal4-VP16 reporter | Drosophila S2 Gal4-VP16 UAS-luciferase, luminescence, 20 h | Potency, µM (series often up to 53.6 µM), for the others: at the top dose activity, negative = inhibition, actives largely listed as inhibitors | actives 3.5% (n = 310,000);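 note: Gal4-VP16 expression switched on by copper sulfate through the metallothionein promoter; potency is the fitted concentration of half-maximal effect; nearly all actives have a fitted effect of over 50% in size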
* = called active by the depositor; u = inconclusive; x = no result shown; ! = not active in a repeat; [ ] = dose if it differs, or a comment. Unless noted, calls come from the whole dose curve; as a rule, active = well fitted curve in the direction sought with a large enough effect; inconclusive = small, poorly fitted or top-dose-only effect, or another doubt; inactive = no such curve, though single readings can be large; an effect the other way counts as inactive or inconclusive. Unless noted, % is set by controls: 0 for no effect and ±100 for the full control effect.

SMILES | RORg inh | IL-1B inflam inh | TDP1 cell CPT | LDHA inh | TDP1 cell noCPT | Gal4-VP16 FLuc
Cc1ccccc1-c1nn2c(=O)cc(CN3CCN(C(=O)/C=C/c4ccccc4)CC3)nc2s1 | x | x | 16µM* | 5 | u | x
CS(=O)(=O)c1ccccc1C(=O)Nc1nc2ccccc2[nH]1 | 6% | 0 | 3% | 0 | -7% | 0%
COc1ccc2c(C)c(CC(=O)NCCc3ccccc3)c(=O)oc2c1OC | x | x | 0% | 3 | -14% | x
CC1CCN(S(=O)(=O)c2ccc(C(=O)N3CCCC(C(F)(F)F)C3)cc2)CC1 (stereo unspecified) | x | u | 18µM* | -8 | u | x
Cc1ccc(N2C(=O)N(Cc3ccccc3)c3ccccc3S2(=O)=O)c(C)c1 | x | x | x | 3 | x | x
COc1ccc(N2C(=O)C3C4C=CC(CC4)C3C2=O)c([N+](=O)[O-])c1 (stereo unspecified) | -2% | -15 | u | 0 | -38% | -4%
CN(CC(=O)C(C#N)c1ccccc1)C1CCCCC1 (stereo unspecified) | x | x | x | -1 | x | x
COc1cc(NC(=O)c2cc(-c3ccccc3)nc3c2cnn3C(C)C)cc(OC)c1OC | x | -22 | 13µM* | -18 | 5.8µM* | x
CC(C)(Oc1ccc(Cl)cc1)C(=O)NCCN1C(=O)S/C(=C/c2cccnc2)C1=O | -65% | -91* | u | 1 | u | u
COC(=O)C1=C(C)N(Cc2ccccc2)C(=NCc2cc(OC)c(OC)c(OC)c2)N[C@H]1c1ccccc1 | -21% | u | 21µM* | 0 | 15µM* | -6%
COc1ccccc1-c1nc(C(=O)NCC2CCCO2)cc2c1[nH]c1ccccc12 (stereo unspecified) | 41% | -24 | 21µM* | -7 | 15µM* | -3%
Cc1c(C(=O)NC2CCCc3ccccc32)oc2ccc(S(=O)(=O)N3CCCC3)cc12 (stereo unspecified) | -9% | 36 | 8.2µM* | -6 | u | -7%
CN(C)CCCNc1nc2cc(-c3ccccc3)sc2c(=O)n1C | x | 0 | 21µM* | -4 | 21µM* | x
O=C(CCS(=O)(=O)c1ccccc1)Nc1nc2cc3c(cc2s1)OCO3 | 7% | -52* | u | -6 | u | u
CC(C)CN1CCN(CCO)CC1 | x | x | x | 10 | x | x
CCN1C(=NCCCCO)N[C@@H](c2ccccc2)C(C(=O)OC)=C1C | 2% | x | x | x | x | -2%
Cn1c(CCc2ccc(N)cc2)nc2ccccc21 | 11µM* | -7 | u | -3 | u | u
CCOc1ccc(CCNC(=O)CS(=O)Cc2nc(-c3ccc(C)cc3)oc2C)cc1 (stereo unspecified) | 0% | u | u | -1 | u | 0%
CCOc1ccccc1-n1c(SCC(=O)NC2CCCC2)nnc1-c1ccoc1C | -9% | -10 | u | 2 | 14µM* | -10%[0.365 µM]
O=C(OCC(=O)N1CCCCC1)c1cc(-c2cccs2)nc2ccccc12 | x | x | x | -3 | x | x
CC(C)c1ccc(Nc2nnc(SCC(=O)NC(C)(C)C)s2)cc1 | x | x | x | 4 | x | x
C[C@@H]1CN([C@@H](C)CO)C(=O)CCCn2nncc2CO[C@H]1CN(C)Cc1ccccc1C(F)(F)F | x | 12 | 18µM* | -5 | u | x
CCCNC(=O)Cn1c(=O)oc2cc(S(=O)(=O)N3CCCC3)ccc21 | -11% | -8 | 7% | -8 | 4% | -5%
COc1ccc2nc(C)cc(NCc3ccc(F)cc3)c2c1 | -4% | -79* | u | -5 | 23µM* | 0%
CCOc1ccc(N2CC(c3nc4ccccc4n3CCOc3ccccc3OC)CC2=O)cc1 (stereo unspecified) | x | x | u | 0 | 23µM* | x
SMILES | RORg inh | IL-1B inflam inh | TDP1 cell CPT | LDHA inh | TDP1 cell noCPT | Gal4-VP16 FLuc
O=C(Nc1ccc2oc(-c3cccnc3)nc2c1)c1ccc(OCc2ccccc2)cc1 | x | x | x | -5 | x | x
CCCCN(C=O)c1c(CC)nc2c(OCc3ccc(Cl)cc3)cccn12 | x | -51* | 18µM* | -11 | 23µM* | x
COC(=O)c1ccoc1COC(=O)CCc1ccc(OC)c(OC)c1 | x | x | x | 8 | x | x
CCCCc1c(-c2ccccc2OC)ncn1CCc1ccc(Cl)cc1 | x | u | u | 2 | 21µM* | x
NC(=S)N/N=C/c1cn(-c2ccccc2)nc1-c1cccnc1 | 6.3µM* | -19 | 12µM* | -3 | 2.9µM* | 8.9µM*
CCc1ccc(C(NC(=O)C2CC2)c2cccc(F)c2)cc1 (stereo unspecified) | x | x | x | 0 | x | x
COc1ccc(NC(=O)c2ccc([N+](=O)[O-])o2)cc1 | x | -96* | 16µM* | 1 | 23µM* | x
Cc1ccc(Nc2nnc(SCC3CCCCO3)s2)cc1 (stereo unspecified) | u | -7 | -2% | -3 | u | 5%
Cc1nnc(NC(=O)c2cc3n(n2)C(C(F)(F)F)CC(C2CC2)N3)s1 (stereo unspecified) | -3% | -16 | 0% | 1 | -10% | 3%
CC(CCc1ccc(O)cc1)NCc1ccc(Br)cc1 (stereo unspecified) | u | -11 | 12µM* | 0 | 16µM* | -6%
Cc1ccc(C2=NN(C(=O)Cn3nnc(-c4ccccc4C)n3)C(c3ccco3)C2)cc1 (stereo unspecified) | x | x | x | 1 | x | x
O=C(COc1ncnc2c(Cl)cc(Cl)cc12)Nc1ccc(F)c(Cl)c1 | x | x | x | 6 | x | x
O=C(NC1CCCCC1)C(c1ccncc1)n1c(=O)c(-c2cc3ccccc3[nH]2)nc2ccccc21 (stereo unspecified) | x | u | 18µM* | -2 | u | x
O=C(CCc1cccnc1)NCCOc1cccc(F)c1 | x | x | x | -1 | x | x
CCOc1ccc(C2C(C(=O)Nc3ccc(F)cc3)=C(C)NC3=C2C(=O)CC(C)(C)C3)cc1 (stereo unspecified) | x | x | x | -9 | x | x
CCC1CCCCN1CCCNC(=O)CSc1nc2nc(C)c(Cc3ccccc3)c(C)n2n1 (stereo unspecified) | -8% | -67* | 0% | -9 | -14% | -15%
CC(C(=O)Nc1cc([N+](=O)[O-])ccc1Cl)N1CCN(c2ccccc2O)CC1 (stereo unspecified) | -3% | 6 | u | 3 | 13µM* | -6%
CS(=O)(=O)NNc1ccc(S(N)(=O)=O)cc1[N+](=O)[O-] | x | x | x | 16 | x | x
COCc1cnc2c(c1SCC(=O)NCc1ccccc1Cl)c(=O)n(C)c(=O)n2C | x | x | x | -2 | x | x
C=CCNc1oc(-c2ccc(OCC)cc2)nc1C#N | u | -3 | u | -2 | u | u
COc1ccc(CCN2CCCn3c2nc2c3c(=O)n(CC(C)C)c(=O)n2C)cc1OC | -8% | -1 | 21µM* | -2 | 13µM* | -3%
CC(NC(=O)C1CCCCC1)C12CC3CC(CC(C3)C1)C2 (stereo unspecified) | x | x | x | -1 | x | x

Screening data: PubChem, National Center for Advancing Translational Sciences (NCATS)
